An excerpt weighted towards active compounds, which were near 2.4% of everything screened.
C diff HTS – blocks growth of Clostridium difficile; AID 1259249; hit rate 0.25% among 86,000; growth activity, negative = inhibition, % at 16 µg/mL (by protocol); Clostridium difficile clinical isolate growth, OD600, 24 h; active compounds read low;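 active means mean growth activity at or below -80% and every replicate also at or below -80%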
Pf Dd2 growth – P. falciparum Dd2 growth inhibition | SYBR Green, 72 h; active compounds read low | activity change, % at 10 µM | hit rate 2.3% among 94,000; in the data active means activity change below about -80%
Of the large screens only hits and unclear results are named; the others gave an inactive call.

C[C@@H]1CN([C@H](C)CO)C(=O)c2cc(NC(=O)CCC(F)(F)F)ccc2O[C@@H](C)CCCCO[C@@H]1CN(C)Cc1ccc(Cl)c(Cl)c1	none
C[C@@H]1CCCCO[C@@H](CN(C)C(=O)Cc2ccccc2)[C@H](C)CN([C@@H](C)CO)C(=O)c2cc(NS(=O)(=O)c3ccccc3)ccc2O1	none (no result: C diff HTS)
CCCN(C)C[C@@H]1OCCCC[C@H](C)Oc2ccc(NS(=O)(=O)c3ccc(C)cc3)cc2C(=O)N([C@@H](C)CO)C[C@H]1C	Pf Dd2 growth -93.9
C[C@H]1CN([C@@H](C)CO)C(=O)c2cccc(NS(=O)(=O)c3cn(C)cn3)c2O[C@H]1CN(C)C(=O)Nc1ccc(C(F)(F)F)cc1	Pf Dd2 growth -85
C[C@@H]1CN([C@@H](C)CO)C(=O)c2cccc(NC(=O)C3CC3)c2O[C@H]1CN(C)Cc1ccc(C(=O)Nc2ccccc2N)cc1	none
C[C@@H]1CN([C@H](C)CO)C(=O)Cc2cc(NS(=O)(=O)c3ccc(Cl)cc3)ccc2O[C@H]1CN(C)Cc1ccc(Oc2ccccc2)cc1	none
COc1ccc(S(=O)(=O)Nc2ccc3c(c2)C(=O)N([C@H](C)CO)C[C@@H](C)[C@@H](CN(C)C(=O)C2CCCCC2)OCCCC[C@@H](C)O3)cc1	none
C[C@H]1CN([C@@H](C)CO)C(=O)c2cccc(NC(=O)NC3CCCCC3)c2O[C@@H]1CN(C)CC1CCCCC1	none
Cc1noc(C)c1NC(=O)Nc1cccc2c1O[C@@H](CN(C)Cc1ccc(-c3ccccc3)cc1)[C@@H](C)CN([C@@H](C)CO)C2=O	none
COc1cc(CN2CC3(CCN(C(C)=O)CC3)c3c([nH]c4cc(OC)ccc34)[C@H]2CO)cc(OC)c1	none
C[C@@H]1CN([C@H](C)CO)C(=O)c2cccc(NC(=O)Nc3ccc(C(F)(F)F)cc3)c2O[C@@H]1CN(C)C(=O)Nc1ccc(C(F)(F)F)cc1	none
C[C@H](CO)N1C[C@H](C)[C@@H](CN(C)C(=O)Nc2ccc(F)cc2)Oc2ccc(NC(=O)Cc3cn(C)c4ccccc34)cc2C1=O	none
COc1ccc(S(=O)(=O)N(C)C[C@@H]2OCCCC[C@H](C)Oc3ccc(NC(=O)Nc4cccc5ccccc45)cc3C(=O)N([C@@H](C)CO)C[C@H]2C)cc1	Pf Dd2 growth -89.2
C[C@@H]1CN([C@@H](C)CO)S(=O)(=O)c2ccc(C#Cc3ccncc3)cc2O[C@H]1CN(C)S(=O)(=O)c1ccccc1	none
C[C@@H]1CN([C@@H](C)CO)C(=O)Cc2cc(NC(=O)Nc3ccc(C(F)(F)F)cc3)ccc2O[C@H]1CN(C)CC1CCCCC1	Pf Dd2 growth -87
Cc1noc(C)c1NC(=O)N(C)C[C@@H]1Oc2ccc(NC(=O)CCC(F)(F)F)cc2C(=O)N([C@H](C)CO)C[C@@H]1C	none
COc1ccc(NC(=O)N2C[C@H]3[C@@H](c4ccccc42)[C@@H](CO)N3C(=O)C2CCCCC2)cc1	none
C[C@@H]1CCCCO[C@@H](CN(C)Cc2ccccc2)[C@H](C)CN([C@H](C)CO)C(=O)c2cc(NC(=O)Cc3ccccc3)ccc2O1	none
C[C@@H]1CN([C@H](C)CO)C(=O)Cc2cc(NC(=O)CCCCCC(=O)Nc3ccccc3N)ccc2O[C@@H]1CN(C)Cc1ccc(-c2ccccc2)cc1	none
C[C@H](CO)N1C[C@H](C)[C@H](CN(C)C(=O)C2CCCCC2)Oc2ncc(C#CCc3ccccc3)cc2C1=O	none
CO[C@H]1CN(C)C(=O)c2ccc(NC(C)=O)cc2OC[C@@H](C)N(C(=O)c2ccncc2)C[C@H]1C	none (no result: C diff HTS)
C[C@H](CO)N1C[C@H](C)[C@H](CN(C)S(C)(=O)=O)Oc2ccc(NC(=O)CCN3CCOCC3)cc2CC1=O	none
C[C@@H]1CCCCO[C@H](CN(C)C(=O)NC2CCCCC2)[C@H](C)CN([C@H](C)CO)C(=O)c2cc(NS(=O)(=O)c3cccs3)ccc2O1	Pf Dd2 growth -82
C[C@@H]1CN([C@H](C)CO)C(=O)Cc2cc(NC(=O)Nc3ccc4c(c3)OCO4)ccc2O[C@@H]1CN(C)S(=O)(=O)c1ccc(Cl)cc1	none
COc1ccc(NC(=O)N(C)C[C@@H]2Oc3c(NC(=O)CCCCCC(=O)Nc4ccccc4N)cccc3C(=O)N([C@@H](C)CO)C[C@@H]2C)cc1	none
C[C@H]1CN([C@@H](C)CO)C(=O)c2cc(C#CCc3ccccc3)cnc2O[C@@H]1CN(C)C(=O)C1CCCCC1	Pf Dd2 growth -83.3
Cc1ccc(S(=O)(=O)NCC[C@H]2CC[C@@H](NC(=O)c3cccc(F)c3)[C@@H](CO)O2)cc1	none (no result: C diff HTS)
C[C@@H]1CCCCO[C@@H](CN(C)C(=O)Nc2ccc(C(F)(F)F)cc2)[C@H](C)CN([C@H](C)CO)C(=O)c2cc(NS(=O)(=O)c3ccc(F)cc3)ccc2O1	none
COc1ccc(S(=O)(=O)N(C)C[C@@H]2OCCCC[C@@H](C)Oc3ccc(NC(=O)Nc4ccc(C(F)(F)F)cc4)cc3C(=O)N([C@H](C)CO)C[C@@H]2C)cc1	Pf Dd2 growth -83.7

From PubChem
